An excerpt weighted towards active compounds, which were near 2.2% of everything screened.
TRAIL sens C8: sensitizes caspase-8 expressing cells to TRAIL; AID 624354; actives 1% (n = 360,000); NB7+C8 cells + TRAIL, ATPlite viability luminescence; inhibition (viability loss, TRAIL sensitization), % at 10 µM;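 active means compounds causing at least 50% loss of cell viability in the single-dose screen, relative to plate controls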
KKLEB tox: reduces viability of KKLEB cystic fibrosis airway cells. activity change (cytotoxicity), % at 5 µM. AID 602141. actives 0.36% (n = 360,000). KKLEB CF airway cells viability, ATPlite luminescence, overnight; hits give low values; cells stimulated with P. aeruginosa culture filtrate;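 active means corrected activity change at or below -50% at 5 µM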
iPSC survival up: increases survival of single human iPS cells. survival enhancement, % at 20 µM. hiPSC single-cell survival, ATPlite luminescence; 100% = ROCK inhibitor wells, 0% = DMSO. actives 0.044% (n = 360,000). AID 602274; in the data active means survival enhancement above about 18%;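 further: cells exposed to compounds for 16 hours before the ATP read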
CF NFkB inh: inhibitors of cystic fibrosis induced NF-kB. KKLEB NF-kB-GFP reporter, PAF-induced, GFP fluorescence overnight. inhibition, % at 5 µM. actives 0.86% (n = 360,000);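 active means at least 50% inhibition at 5 µM, scaled per plate between neutral and stimulator controls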;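 further: PAF is a Pseudomonas aeruginosa culture filtrate used as stimulus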
HIF-2a inh: inhibitors of HIF-2a. 786-0 RCC cells HIF-2a reporter, luciferase luminescence, overnight. inhibition, % at 18.8 µM. actives 0.72% (n = 360,000);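 active means inhibition of the luminescence signal of 40% or more relative to plate controls, in a single-dose primary screen at 18.75 µM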
PPC-1+TRAIL kill: kills PPC-1 cancer cells in the presence of TRAIL; PPC-1 cells + TRAIL, ATPLite viability luminescence; cell killing (% activity), % at 4 µM or 5 µM; actives 0.41% (n = 220,000);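 active means cell killing above 50% in the first pass at 4 µM, then a duplicate retest at 5 µM averaging 50% or more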
Mdm2 MdmX conf: confirmation of inhibitors of human Mdm2/MdmX interaction, set 2; inhibition, % at 8 µM; SaOS-2 split-luciferase Mdm2/MdmX complementation, luminescence; actives 99% (n = 740); shares compounds with HIF-2a inh;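 active means mean inhibition of the luminescence signal across two replicates at or above 26 percent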
Target sequence (O15151 whole entry, looked up): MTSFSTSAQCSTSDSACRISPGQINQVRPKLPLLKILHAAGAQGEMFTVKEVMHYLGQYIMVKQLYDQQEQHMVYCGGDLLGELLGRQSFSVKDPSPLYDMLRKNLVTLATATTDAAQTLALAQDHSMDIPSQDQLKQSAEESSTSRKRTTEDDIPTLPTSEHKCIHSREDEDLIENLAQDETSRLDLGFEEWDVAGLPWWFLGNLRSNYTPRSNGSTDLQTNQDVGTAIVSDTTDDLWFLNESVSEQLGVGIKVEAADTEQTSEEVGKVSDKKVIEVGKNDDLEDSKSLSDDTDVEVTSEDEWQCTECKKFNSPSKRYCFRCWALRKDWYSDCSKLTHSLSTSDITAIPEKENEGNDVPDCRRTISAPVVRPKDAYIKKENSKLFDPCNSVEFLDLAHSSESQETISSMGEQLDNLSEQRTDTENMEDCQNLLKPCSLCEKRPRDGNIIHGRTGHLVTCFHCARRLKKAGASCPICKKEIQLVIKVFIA
Target sequence (Q00987 whole entry, looked up): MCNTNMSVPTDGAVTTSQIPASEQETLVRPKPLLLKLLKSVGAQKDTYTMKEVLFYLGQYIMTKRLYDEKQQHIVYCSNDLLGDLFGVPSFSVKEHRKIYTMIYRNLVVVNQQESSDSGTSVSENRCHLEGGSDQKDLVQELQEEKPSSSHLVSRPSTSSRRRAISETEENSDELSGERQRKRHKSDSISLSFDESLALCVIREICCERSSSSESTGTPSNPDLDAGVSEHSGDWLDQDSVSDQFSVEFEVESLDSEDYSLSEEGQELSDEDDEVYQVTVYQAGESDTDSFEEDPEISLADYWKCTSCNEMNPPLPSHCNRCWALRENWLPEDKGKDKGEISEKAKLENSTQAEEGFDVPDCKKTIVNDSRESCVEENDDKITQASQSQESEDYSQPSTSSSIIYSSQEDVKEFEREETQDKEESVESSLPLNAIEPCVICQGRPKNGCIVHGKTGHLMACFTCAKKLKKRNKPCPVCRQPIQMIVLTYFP
HIF-2a inh conf: HIF-2a inhibition, single concentration confirmation; inhibition, % at 18.8 µM; shares compounds with HIF-2a inh; actives 56% (n = 1,800); 786-0 RCC cells, HIF-2a luciferase reporter luminescence, overnight;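 active means mean inhibition across four replicates of at least 40 percent at the single tested concentration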
HIF-1a cs: counter-screen for HIF-2a inhibitors: HIF-1a inhibition in MiaPaCa-2 cells | actives 72% (n = 1,800) | MiaPaCa-2 HIF-1a luciferase reporter, desferoxamine, overnight | inhibition, % at 18.8 µM | shares compounds with HIF-2a inh | AID 651589;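 active means mean inhibition of the reporter signal across four replicates at the single tested dose of 50% or more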
A number is an active result; . = inactive; / = not tested or not shown.

SMILES	TRAIL sens C8	KKLEB tox	iPSC survival up	CF NFkB inh	HIF-2a inh	PPC-1+TRAIL kill	HIF-2a inh conf	HIF-1a cs	others
COc1ccc(CCNC(=O)c2cccc(S(=O)(=O)N3CCCC3)c2)cc1OC	.	.	.	.	.	/	/	/
CNc1c(NS(=O)(=O)c2cc(OC)ccc2OC)c(=O)oc2ccccc12	.	.	.	.	.	/	/	/
Cc1nc(NC2=NCN(CCCN3CCOCC3)CN2)nc2c(C)cccc12	.	.	.	.	.	.	/	/	Mdm2 MdmX conf=66
COCCN(C(=O)COC(=O)/C=C/c1cccc(C(F)(F)F)c1)c1c(N)n(CC(C)C)c(=O)[nH]c1=O	.	.	.	.	.	/	/	/
COc1cc(C=C2CN(C)C(=O)C2=O)ccc1O	.	.	.	.	.	/	/	/
CCC1(C(=O)OC)CCc2c(cc(OC)c3ccccc23)C1=O (configuration not stated)	.	.	.	.	55	.	.	.
CCOC(=O)c1c(C)[nH]c(C(=O)Nc2ccc(NC(C)=O)cc2)c1C	.	.	.	.	88	.	96	84
CCOC(=O)Cc1csc(N/N=C/c2ccccc2)n1	.	.	.	.	41	.	.	.
COc1cccc(CC(NC(C)=O)C(=O)NC2CCN(C(=O)c3ccncc3)CC2)c1OC (configuration not stated)	.	.	.	.	.	/	/	/
c1ccc(-c2cn(-c3ccccc3)c3ncnc(N4CCCCC4)c23)cc1	.	.	.	.	.	.	/	/
CCN1CCN(C(=S)c2ccc(-c3ccccc3)cc2)CC1	.	.	.	.	80	.	95	78
COc1ccc(-c2ccc3c(c2)S(=O)(=O)c2cccc(C(=O)N4CCN(c5ccc(Cl)cn5)CC4)c2C3=O)cc1OC	.	.	.	.	.	/	/	/
N#Cc1c(NC(=O)CSc2ncn[nH]2)sc2c1CCCC2	.	.	.	.	90	.	94	71
CC(C)Cc1ccc(C(C)/C=C2/CCC(CN3CCCCC3)C2=O)cc1 (configuration not stated)	.	.	.	.	.	/	/	/
N/C(=N\OC(=O)c1ccc([N+](=O)[O-])cc1Cl)c1ccccn1	88	.	.	.	41	/	.	62
CNC(=O)c1ccc(NC(=O)Nc2ccccc2)cc1	.	.	.	.	.	/	/	/
CCn1c(=O)oc2cc(NC(=O)CCl)ccc21	.	.	.	.	40	.	.	84
CC(C)(C)c1ccc(C(=O)N2CCCCCC2=O)cc1	.	.	.	.	88.6	.	94.8	81.7
COc1ccccc1N(Cc1cc(=O)[nH]c2ccccc12)C(=O)c1ccccc1	.	.	.	.	67	.	.	.
CCOC(=O)c1ccc(Nc2nc(N)c3cc(OC)c(OC)cc3n2)cc1	.	.	.	.	.	/	/	/	Mdm2 MdmX conf=61
COc1ccc(C(=O)Nn2c(SCC(=O)N3CCC(C)CC3)nc3ccccc3c2=O)cc1	52	.	.	.	51	.	67	78
CC(C)n1cnc2c(NCc3ccccc3)cc(N[C@H](C)CO)cc21	60	.	.	.	.	/	/	/	Mdm2 MdmX conf=89
O=C(OCc1ccc(Br)cc1)c1cc([N+](=O)[O-])ccc1N1CCOCC1	.	.	.	.	.	/	/	/
COc1ccc(CNC(=O)c2[nH]c(C)c(C(C)=O)c2C)cc1	.	.	.	.	.	/	/	/
CC1Cc2ccccc2N1S(=O)(=O)c1cccc(C(=O)N2CCN(c3ncccn3)CC2)c1 (configuration not stated)	.	.	.	.	.	.	/	/	Mdm2 MdmX conf=100.5

Screens (PubChem BioAssay)
